Bioassay records: PubChem BioAssay, National Center for Advancing Translational Sciences (NCATS)
TDP1 cell CPT = qHTS for Inhibitors of human tyrosyl-DNA phosphodiesterase 1 (TDP1): qHTS in cells in presence of CPT | Potency, µM (highest dose often 46.2 µM), for the others: at the highest dose activity change, negative = growth inhibition, usual class: inhibitors | 12% of 420,000 active | chicken DT40 Tdp1-/-;hTDP1 cells + 20 nM CPT, ATP luminescence, 48 h | AID 686979, 2013; note: nearly all actives have a fitted effect of over 55% in size
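Cell growth measured by CellTiter-Glo luminescence after a minimum 48 h, 37 C compound exposure with 20 nM CPT in Tdp1-knockout DT40 cells stably expressing hTDP1, seeded 400/well; qHTS titration format.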
VDR inh = Inhibitors of the vitamin D receptor (VDR): qHTS | VDR-SRC2-3 peptide fluorescence polarization, 2 h | 0.93% of 400,000 active | Potency, µM, inactives show max response, negative = inhibition, most hits filed as inhibitors | AID 504847, 2011 | Vitamin D3 receptor (Homo sapiens), P11473
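Measured by FP: displacement of SRC2-3 coactivator peptide from VDR by library compounds, following a two-hour ambient incubation.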
KAT2A inh = qHTS Assay for Inhibitors of GCN5L2; GCN5L2 HAT assay, ThioGlo1 CoA-SH fluorescence; Potency, µM (series often up to 58.9 µM), inactives show at the top dose activity change, negative = inhibition, actives largely listed as inhibitors; 0.21% of 390,000 active; AID 504327, 2011
Target sequence (Q92830 whole entry, looked up): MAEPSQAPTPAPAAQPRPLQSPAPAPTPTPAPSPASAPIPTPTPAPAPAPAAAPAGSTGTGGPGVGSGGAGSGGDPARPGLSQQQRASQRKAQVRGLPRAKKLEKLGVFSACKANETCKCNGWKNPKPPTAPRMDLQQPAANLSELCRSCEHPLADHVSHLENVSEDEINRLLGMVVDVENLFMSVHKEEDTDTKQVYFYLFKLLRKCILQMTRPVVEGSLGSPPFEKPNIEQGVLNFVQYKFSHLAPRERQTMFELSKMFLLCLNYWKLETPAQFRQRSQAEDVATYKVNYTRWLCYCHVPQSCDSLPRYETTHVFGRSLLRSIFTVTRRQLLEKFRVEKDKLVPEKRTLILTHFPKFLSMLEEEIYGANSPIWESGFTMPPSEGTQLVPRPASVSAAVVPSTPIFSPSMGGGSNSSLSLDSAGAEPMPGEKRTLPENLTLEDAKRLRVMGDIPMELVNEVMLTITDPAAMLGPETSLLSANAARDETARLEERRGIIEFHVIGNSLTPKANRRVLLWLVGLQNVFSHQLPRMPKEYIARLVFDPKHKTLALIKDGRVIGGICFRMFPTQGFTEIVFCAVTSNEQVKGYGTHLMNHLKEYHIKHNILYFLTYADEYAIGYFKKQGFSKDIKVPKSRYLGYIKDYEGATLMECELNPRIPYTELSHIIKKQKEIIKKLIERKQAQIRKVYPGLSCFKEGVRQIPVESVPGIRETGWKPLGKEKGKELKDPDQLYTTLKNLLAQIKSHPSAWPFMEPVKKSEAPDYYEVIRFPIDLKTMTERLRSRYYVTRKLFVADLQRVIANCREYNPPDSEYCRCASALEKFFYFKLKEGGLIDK
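Enzyme at 20nM final was mixed with library compounds for 15 min at room temperature. Peptide H3(1-25) at 75uM, acetyl-CoA at 70uM and ThioGlo1 at 50uM were then added. Plates were read immediately and after 20 min (Ex340nm/Em540nm).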
PLK1 PBD block = qHTS for Inhibitors of PLK1-PDB (polo-like kinase 1 - polo-box domain): Primary Screen; Serine/threonine-protein kinase PLK1 (Homo sapiens), P53350; Potency, µM, for inactives: max response, negative = inhibition, most hits filed as inhibitors; Plk1 PBD binding of FITC phosphopeptide, fluorescence polarization; 2.8% of 360,000 active; note: series mostly up to about 57 µM; nearly all actives have a fitted effect of over 65% in size
TDP1 block = qHTS Assay for Inhibitors of Tyrosyl-DNA Phosphodiesterase (TDP1) | Tyrosyl-DNA phosphodiesterase 1 (Homo sapiens), Q9NUW8 | recombinant TDP1, AlphaScreen DNA substrate cleavage | Potency, µM (top dose mostly 130 µM), for inactives: at the highest dose activity change, negative = inhibition, usual class: inhibitors | 0.28% of 350,000 active | AID 485290, 2010; note: nearly all actives have a fitted effect of over 40% in size
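Tdp1 1 nM final; 15 min RT w/ cpd; substrate 15 nM, 5 min; beads 10 ug/ml, 10 min; AlphaScreen read. Neg ctrl: no enzyme.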
DT40 TDP1 no CPT = qHTS for Inhibitors of human tyrosyl-DNA phosphodiesterase 1 (TDP1): qHTS in cells in absence of CPT | DT40 Tdp1-/- hTDP1 cells, no CPT, ATP luminescence, 48 h | Potency, µM (titrated, usually from 46.2 µM), inactives show at the top dose activity change, negative = growth inhibition, usual class: inhibitors | 15% of 420,000 active; note: nearly all actives have a fitted effect of over 55% in size
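Growth of hTDP1-complemented DT40 Tdp1-knockout cells is measured by ATP luminescence after at least 48 hr compound exposure at 37 °C, with DMSO substituting for the 20 nM CPT used in the parallel screen.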
Numbers without * were called inactive; ? = inconclusive; . = no result shown; [ ] = dose if it differs, or a comment. The list is not random: actives were taken first. Their share in the collection is about 18%. Calls come from the whole dose curve; as a rule, active = well fitted curve in the direction sought with a large enough effect; inconclusive = small, poorly fitted or top-dose-only effect, or another doubt; inactive = no such curve, though single readings can be large; an effect the other way counts as inactive or inconclusive. % is set by controls: 0 for no effect and ±100 for the full control effect; potency is the fitted concentration of half-maximal effect.

SMILES	TDP1 cell CPT	VDR inh	KAT2A inh	PLK1 PBD block	TDP1 block	DT40 TDP1 no CPT
CNC(=O)[C@H](C)[C@@H]1C[C@@]1(C)[C@@H](NC(=O)OCc1ccccc1)c1ccccc1	?	-13.0%	-1.9%	-14.7%	0.0%	-25.4%
O=C(N/N=C/c1ccc[nH]1)c1sc2ccccc2c1Cl	13µM*	-4.7%	3.0%	-2.0%	-8.3%	13µM*
CCCCCCCCCCCCCCCCCC(=O)[O][Al]	0.2%	.	.	.	.	-6.8%
Cc1ccc(CNC(=O)NC23CC4CC(CC(C4)C2)C3)cc1	23.1µM*	-7.5%	-3.4%	-6.2%	-5.3%	?
COc1cc(C(=O)Oc2cccc(/C=N/NC(=O)c3cc(C)[nH]n3)c2)cc(OC)c1OC	?	17.6%	-6.5%	-4.4%	-8.1%	20.6µM*
COc1ccccc1S(=O)(=O)N(C)C[C@H]1Oc2cc(Br)ccc2S(=O)(=O)N([C@@H](C)CO)C[C@H]1C	29.1µM*	.	.	-6.3%	.	16.4µM*
Cc1c(C(C)C)c(=O)n(-c2ccc(S(=O)(=O)NC(C)C)cc2)n1C	?	8.7%	?	-10.9%	5.1%	13µM*
CC(C)CNC(=O)c1cccc(NC(=O)CSc2ccccc2)c1	44.7%	-12.0%	0.0%	-13.8%	1.8%	2.0%
COc1ccc(NC(=O)COc2ccc(/C=N/NC(=O)c3cccnc3)cc2OC)cc1	18.4µM*	1.6%	-15.7%	0.8%	2.8%	23.1µM*
Cc1oc(-c2ccccc2NC(=O)c2ccsc2)nc1CN(C)CC1CC=CCC1 (centres undefined)	-3.5%[9.04 µM]	.	.	.	.	4.0%
CCc1nc(SCC(=O)Nc2cc(C)on2)c2c(C)c(C)sc2n1	-28.8%	7.6%	-3.5%	-5.9%	7.3%	-7.2%
CCCCOc1ccc(C(=O)Nc2ccncc2)cc1	5.17µM*	-2.0%	-2.6%	-0.7%	1.0%	2.59µM*
Cc1ccc(CSc2nnc(SCC(=O)N/N=C/c3ccccc3OCC(=O)O)s2)cc1	?	-27.2%	-10.7%	-10.2%	-6.8%	?
CC1=NN(C(N)=S)C(=O)C1N=Nc1ccc(Br)cc1 (centres undefined)	20.6µM*	-7.5%	-27.8%	-29.5%	4.2%	?
COc1ccc(OC)c(/C=C/C(=O)Nc2ccc3c(c2)CCC3)c1	?	-5.9%	3.1%	-9.9%	7.9%	?
Cc1ccc(C(=O)Nc2cc(-c3cn4cccnc4n3)ccc2C)cc1C	?	11.9%	-2.6%	.	0.9%	-29.4%
COc1ccc(-c2cc3cccc(OC)c3oc2=O)cc1	-10.4%	19.1%	-12.7%	-3.3%	.	-0.5%
O=C(N/N=C1\CC2CC=CC12)c1ccc(Br)cc1 (centres undefined)	-1.8%	-22.0%	0.5%	-9.1%	-2.3%	4.0%
CCC(O)c1nc2ccccc2n1Cc1cc(C)ccc1C (centres undefined)	?	1.8%	-7.1%	.	0.0%	?
CC(CN1C(C)CCCC1C)OC(=O)c1ccc(Cl)cc1Cl (centres undefined)	-27.0%	1.0%	-1.6%	-11.8%	-5.0%	-3.8%
O=C(COc1ccccc1Cl)N1CCN(c2ccc([N+](=O)[O-])c(N3CCOCC3)c2)CC1	?	9.0%	-28.5%	2.9%	10.5%	16.4µM*
CCOC(=O)c1c(NC(=O)C2C3CCC(O3)C2C(=O)O)sc2c1CCC(CC)C2 (centres undefined)	-17.1%	-4.7%	1.5%	?	2.7%	-17.7%
O=[N+]([O-])c1ncn(Cc2c(Cl)cccc2Cl)n1	18.4µM*	-10.6%	0.0%	-12.6%	0.0%	?
CC(=O)N1CCc2cc(C(=O)CN3CCN(c4cccc(Cl)c4)CC3)ccc21	14.6µM*	-12.5%	-8.8%	-10.8%	3.7%	20.6µM*
CCOC(=O)c1sc(NC(=O)c2ccccc2)cc1C	?	7.5%	6.9%[0.501 µM]	0.8%	0.7%	?
SMILES	TDP1 cell CPT	VDR inh	KAT2A inh	PLK1 PBD block	TDP1 block	DT40 TDP1 no CPT
Cc1csc2ncc(C(=O)NCc3ccco3)c(=O)n12	3.0%	7.7%	-7.4%	-3.7%	44.7µM*	-27.9%
Cc1nc2ccc(NC(=O)CCS(=O)(=O)c3ccc(Cl)cc3)cc2s1	11.6µM*	?	1.8%	16.8µM*	4.5%	14.6µM*
COC(=O)C[C@H]1c2ccccc2S(=O)(=O)N1c1ccc(N(C)C)cc1	?	.	.	.	.	10µM*
CCN(CC)S(=O)(=O)c1ccc(N2CCOCC2)c(NC(=O)c2nn(C)c(=O)c3ccccc23)c1	-11.2%	11.6%	.	-1.0%	.	-1.4%
O=C(NCc1ccco1)c1cnc2sccn2c1=O	9.2%	3.1%	-5.3%	-8.6%	-4.3%	-0.7%
Nc1ncnc2c1ncn2CCOc1ccccc1	-21.7%	11.0%	-8.0%	-3.7%	0.0%	-13.3%
O=C(CC1(O)C(=O)Nc2ccccc21)c1ccccc1 (centres undefined)	?	-2.2%	1.7%	13.9%	0.0%	1.8%
CCOc1cccc(C2NC(=S)NC(C)=C2C(=O)Nc2ccccc2)c1 (centres undefined)	?	-21.3%	-2.5%	-2.2%	-5.4%	23.1µM*
Cc1ccc(OCC(=O)N/N=C/C=C/c2ccco2)cc1	8.2µM*	?	-12.5%	?	7.1%	7.31µM*
CCC(=O)Nc1cccc(-c2nc3ccccc3o2)c1	-14.0%	-2.7%	3.5%	-15.2%	0.0%	-12.5%
Cc1oc(-c2ccc3c(c2)OCCO3)cc1C(=O)NC(Cc1ccccc1)C(=O)O (centres undefined)	-13.4%	?	-5.5%	?	.	-8.7%
Cc1[nH]n(-c2ccccc2)c(=O)c1/C=N/Nc1nncc(-c2ccccc2)n1	1.03µM*	11.5%	?	-9.4%	11.3%	1.03µM*
Cc1ccc(NC(=O)Cn2nnc(-c3ccccc3NC(=O)c3cccs3)n2)cc1	0.651µM*	20.7%	-2.8%	0.4%	4.5%	0.82µM*
Cc1ccc(-c2csc(NC(=O)c3ccccc3F)c2C(=O)O)cc1	?	-21.7%	-28.6%	?	.	20.6µM*
